Values joined by “and” are separate entries in the source; they are usually repeats but may differ in a detail not shown here. Identical values can stand only once. Inconclusive results are not listed. Where a call stands in place of a potency, no number is given. The source holds several records for some structures; these can differ, active in one and inactive in another. Active and inactive are the calls of the source. Unless noted, the call rests on the fitted dose curve; in most records, active means well fitted curve in the direction sought with a large enough effect in the repeat runs; inconclusive means weak or mixed curves; inactive means no such curve, though single readings can be large; an effect the other way counts as inactive or inconclusive.
Key:
[1] = biological target: Thyrotropin receptor (Homo sapiens) (UniProt P16473); test: qHTS assay to identify small molecule antagonists of the thyroid stimulating hormone receptor (TSHR) signaling pathway (AID 1259385; calls by dose curve; further: nearly all actives have a fitted effect of over 20% in size)
How it was run: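 TSHR-HEK293 cells were plated and held 18 h at 37C/5% CO2, then given compound plus Ro20-1724 and stimulated with TSH at 1.5 ng/mL final. After 30 min at room temperature, cAMP was detected with cAMP-d2/anti-cAMP-cryptate (1 h) by fluorescence.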

[2] = qHTS assay to identify small molecule agonists of the estrogen receptor alpha (ER-alpha) signaling pathway in the presence of an antagonist - cell viability counter screen (AID 1259386);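 further: cells exposed to compounds for 22 h at 37 °C before the viability read; nearly all actives have a fitted effect of over 30% in size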; further: potency means the concentration at half of the fitted maximal effect
How it was run: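 Read-out: CellTiter-Fluor fluorescence after 1hr reagent incubation, measured in the same wells as the luciferase readout. VM7Luc4E2 cells were exposed to 15 compound concentrations with 10.0nM ICI-182,780 for 22hr at 37C.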

[3] = biological target: Progesterone receptor (Homo sapiens) (UniProt P06401); test: qHTS assay to identify small molecule agonists of the progesterone receptor (PR) signaling pathway (AID 1346784; calls by dose curve; further: nearly all actives have a fitted effect of over 30% in size)
How it was run: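 Using charcoal-stripped serum (2%) to limit endogenous steroids, PR-UAS-bla HEK 293T cells received compounds for 16 hr at 37C after 6 hr plating; beta-lactamase FRET fluorescence was recorded following 2 hr substrate loading at room temperature.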

[4] = biological target: Progesterone receptor (Homo sapiens) (UniProt P06401); test: qHTS assay to identify small molecule antagonists of the progesterone receptor (PR) signaling pathway (AID 1346795; active means well fitted inhibition curve with a large enough effect in the signal ratio in the repeat runs, not every such curve was filed as active; the % refers to the signal ratio)
How it was run: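 Inhibition of R5020-induced (1 nM final) beta-lactamase reporter signal in PR-UAS-bla HEK293T cells was scored by FRET fluorescence after overnight (16 hr) compound treatment.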

[5] = qHTS assay to identify small molecule antagonists of the progesterone receptor (PR) signaling pathway - cell viability counter screen (AID 1346798); further: series mostly up to about 92 µM; nearly all actives have a fitted effect of over 50% in size
How it was run: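 ATP content as viability readout: CellTiter-Glo luminescence, 30 min room temperature, in PR-UAS-bla HEK293T cells after 16 hr compound/R5020 treatment at 37C and 5% CO2.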

[6] = qHTS assay to identify small molecule agonists of the progesterone receptor (PR) signaling pathway - cell viability counter screen (AID 1346799; calls by dose curve; further: nearly all actives have a fitted effect of over 45% in size)
How it was run: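 Cytotoxicity in PR-bla HEK293T cells: 16 h compound, 37C; CellTiter-Glo added post-FRET read; luminescence after 30 min RT.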

[7] = qHTS assay to identify small molecule antagonists of the TGF-beta/Smad signaling pathway - cell viability counter screen (AID 1346824); further: nearly all actives have a fitted effect of over 50% in size; further: potency means the concentration at half of the fitted maximal effect
How it was run: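 SBE-bla HEK 293T cells were plated overnight at 37 C, then given compounds in DMSO plus TGF-beta1 (added as 0.25 ng/mL solution) for 5 hr. After the bla read, CellTiter-Glo was added to the same wells and luminescence read after 30 min at room temperature.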

[8] = qHTS assay to identify small molecule agonists of the TGF-beta/Smad signaling pathway - cell viability counter screen (AID 1346829); further: nearly all actives have a fitted effect of over 45% in size; further: potency means the concentration at half of the fitted maximal effect
How it was run: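 Same-well cytotoxicity: CellTiter-Glo added after the 2 hr room-temperature beta-lactamase substrate step, luminescence measured 30 min later; cells had 5 hr of compound at 37 C.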

[9] = qHTS assay to identify small molecule agonists of the TGF-beta/Smad signaling pathway (AID 1346859; active means well fitted activation curve with a large enough effect in the signal ratio in the repeat runs, not every such curve was filed as active; the % refers to the signal ratio; further: series mostly up to about 77 µM)
How it was run: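 Stable Smad binding element-beta-lactamase HEK 293T cells; 5 hr compound exposure at 37 C under 5% CO2; 2 hr room-temperature substrate step; fluorescence excited at 405 nm, collected at 460 nm and 530 nm.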

[10] = Human pregnane X receptor (PXR) small molecule agonists, qHTS cell viability counter screen (AID 1346977); further: nearly all actives have a fitted effect of over 50% in size; further: potency means the concentration at half of the fitted maximal effect
How it was run: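 Readout is CellTiter-Fluor fluorescence from PXR-Luc HepG2 cells. Plated cells rested 5hr, then were treated with compounds for 24hr at 37C and 5% CO2, with reagent present during the last hour.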

[11] = Caspase-3/7 induction in HepG2 cells by small molecules, qHTS assay (AID 1346978); further: nearly all actives have a fitted effect of over 15% in size; further: potency means the concentration at half of the fitted maximal effect
How it was run: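 Wild-type HepG2 cells (2,000/well) were settled 5 h at 37 C, 5% CO2, then exposed to compounds in DMSO for 17 h. Caspase-3/7 activity was read by luminescence 30 min after adding Caspase-Glo 3/7 reagent at room temperature.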

[12] = Caspase-3/7 induction in CHO-K1 cells by small molecules, qHTS cell viability counter screen (AID 1346979); further: nearly all actives have a fitted effect of over 35% in size; further: potency means the concentration at half of the fitted maximal effect
How it was run: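 To flag cytotoxic compounds, treated CHO-K1 wild-type cells were given CellTiter-Fluor at 16hr and read fluorescently after 1hr at 37C; the caspase-3/7 luminescence was measured in these same wells.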

[13] = Caspase-3/7 induction in CHO-K1 cells by small molecules, qHTS assay (AID 1346980); further: nearly all actives have a fitted effect of over 15% in size
How it was run: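 Wild-type cells were seeded at 1,500 per well and settled 5 hr at 37 C, 5% CO2, then exposed to DMSO-dissolved compounds for 17 hr. Caspase-Glo 3/7 reagent was added, and luminescence was read after 30min at room temperature.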

[14] = Caspase-3/7 induction in HepG2 cells by small molecules, qHTS cell viability counter screen (AID 1346981); further: nearly all actives have a fitted effect of over 30% in size; further: potency means the concentration at half of the fitted maximal effect
How it was run: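 Fluorescence read-out of live-cell protease activity (CellTiter-Fluor) after 1 hr with reagent. This was measured in the same wells as the caspase-3/7 luminescence, on HepG2 cells exposed to DMSO-dissolved compounds for 16 hr at 37 C.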

[15] = biological target: Nuclear receptor subfamily 1 group I member 2 (Homo sapiens) (UniProt O75469); test: Human pregnane X receptor (PXR) small molecule agonists, qHTS assay (AID 1346982); further: nearly all actives have a fitted effect of over 35% in size; further: potency means the concentration at half of the fitted maximal effect
How it was run: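 HepG2 PXR-Luc reporter line, 5% charcoal-stripped FBS; 5 hr pre-incubation, compound (DMSO) 24 hr at 37 C/5% CO2; ONE-Glo 30 min RT; luminescence read-out.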

[16] = biological target: Nuclear receptor subfamily 1 group I member 2 (Rattus norvegicus) (UniProt Q9R1A7); test: Rat pregnane X receptor (rPXR) activation by small molecules, qHTS assay (AID 1346983); details: rPXR luciferase reporter cells, One-Glo luminescence, 24 h; max activation: stronger effect = higher value; further: nearly all actives have a fitted effect of over 20% in size
How it was run: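 Cell-based rPXR luciferase reporter assay, 2,000 cells per well, rested 5hr at 37 C before compound addition in DMSO, then 24 hr at 37 C. One-Glo reagent was added and luminescence read after 30 min at room temperature.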

[17] = biological target: Nuclear receptor subfamily 1 group I member 2 (Homo sapiens) (UniProt O75469); test: Human pregnane X receptor (PXR) activation by small molecules, qHTS assay (AID 1346985); further: nearly all actives have a fitted effect of over 40% in size
How it was run: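 DPX-2 cells (HepG2 co-transfected with a PXR response element and a CYP3A4-promoter luciferase construct) were seeded at 2,000 per well, rested 5 hr at 37C, then exposed to DMSO-dissolved compounds for 24 hr. Activation was read as luciferase luminescence.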

[18] = biological target: Thyrotropin-releasing hormone receptor (Homo sapiens) (UniProt P34981); test: qHTS assay to identify small molecule antagonists of the thyrotropin-releasing hormone receptor (TRHR) signaling pathway (AID 1346877; active means well fitted inhibition curve with a large enough effect in the repeat runs, not every such curve was filed as active; further: series mostly up to about 51 µM)
How it was run: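 HEK293/TRHR cells, 18 h, 37 °C; Ca2+ dye 2 h; cpd 5 min RT; TRH 1 nM final; fluorescence read 3 min, 1 s intervals; 15 concs, triplicate.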

[19] = biological target: Thyrotropin-releasing hormone receptor (Homo sapiens) (UniProt P34981); test: qHTS assay to identify small molecule agonists of the thyrotropin-releasing hormone receptor (TRHR) signaling pathway (AID 1346891; calls by dose curve;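 further: HEK293 cells expressing TRHR with calcium dye readout; series mostly up to about 58 µM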)
How it was run: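 In 1536-format, 1500 TRHR-Hek293 cells per well grew 18 h, took up calcium dye for 2 h at 37 °C, received compound, and were read kinetically; 15-point titrations, triplicates.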

[20] = biological target: Nuclear receptor subfamily 1 group I member 2 (Homo sapiens) (UniProt O75469); test: CYP3A4 induction through human pregnane X receptor (PXR) by small molecules, qHTS assay (AID 1346984); further: nearly all actives have a fitted effect of over 40% in size; further: potency means the concentration at half of the fitted maximal effect
How it was run: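 HepG2-derived DPX-2 line carrying PXR plus a CYP3A4-promoter luciferase reporter; cells plated 5 hr, compound-exposed 24 hr at 37C. CYP3A4 activity probed with 3uM (final) Luciferin-IPA for 3hr, then luciferase read after One-Glo.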

Nuclear receptor subfamily 1 group I member 2 (Homo sapiens), sequence (O75469 whole entry, looked up): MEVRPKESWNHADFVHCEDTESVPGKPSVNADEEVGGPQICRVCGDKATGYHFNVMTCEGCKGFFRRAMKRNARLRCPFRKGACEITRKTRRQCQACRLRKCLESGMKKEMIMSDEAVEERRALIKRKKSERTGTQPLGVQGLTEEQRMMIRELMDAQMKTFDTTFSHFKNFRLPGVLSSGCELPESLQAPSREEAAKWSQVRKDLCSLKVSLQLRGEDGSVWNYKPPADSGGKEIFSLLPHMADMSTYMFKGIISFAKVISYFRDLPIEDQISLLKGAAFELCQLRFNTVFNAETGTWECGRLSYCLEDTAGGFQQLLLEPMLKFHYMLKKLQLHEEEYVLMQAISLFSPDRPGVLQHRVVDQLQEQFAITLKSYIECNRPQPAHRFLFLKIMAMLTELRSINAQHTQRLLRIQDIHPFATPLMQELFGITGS
Thyrotropin receptor (Homo sapiens), sequence (P16473 whole entry, looked up): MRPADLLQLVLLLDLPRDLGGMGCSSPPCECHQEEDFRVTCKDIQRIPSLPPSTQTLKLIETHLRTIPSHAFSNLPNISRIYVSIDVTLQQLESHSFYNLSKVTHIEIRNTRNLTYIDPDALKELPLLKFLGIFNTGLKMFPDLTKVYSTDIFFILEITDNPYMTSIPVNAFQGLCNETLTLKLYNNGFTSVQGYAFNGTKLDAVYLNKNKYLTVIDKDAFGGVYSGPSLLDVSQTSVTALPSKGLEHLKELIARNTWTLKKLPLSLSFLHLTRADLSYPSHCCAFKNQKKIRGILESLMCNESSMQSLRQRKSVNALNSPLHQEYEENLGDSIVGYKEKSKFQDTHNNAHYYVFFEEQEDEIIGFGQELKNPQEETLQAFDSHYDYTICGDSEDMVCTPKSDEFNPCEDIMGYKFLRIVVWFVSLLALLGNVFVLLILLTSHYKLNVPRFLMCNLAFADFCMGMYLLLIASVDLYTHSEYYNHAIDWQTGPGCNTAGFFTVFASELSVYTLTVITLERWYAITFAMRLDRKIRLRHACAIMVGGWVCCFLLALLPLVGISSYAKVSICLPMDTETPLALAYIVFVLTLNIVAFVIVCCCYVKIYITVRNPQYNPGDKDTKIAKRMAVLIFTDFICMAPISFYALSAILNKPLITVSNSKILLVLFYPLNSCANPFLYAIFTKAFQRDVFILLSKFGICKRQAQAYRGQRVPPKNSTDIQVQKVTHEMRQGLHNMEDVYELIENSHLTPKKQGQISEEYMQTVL
Progesterone receptor (Homo sapiens), sequence (P06401 whole entry, looked up): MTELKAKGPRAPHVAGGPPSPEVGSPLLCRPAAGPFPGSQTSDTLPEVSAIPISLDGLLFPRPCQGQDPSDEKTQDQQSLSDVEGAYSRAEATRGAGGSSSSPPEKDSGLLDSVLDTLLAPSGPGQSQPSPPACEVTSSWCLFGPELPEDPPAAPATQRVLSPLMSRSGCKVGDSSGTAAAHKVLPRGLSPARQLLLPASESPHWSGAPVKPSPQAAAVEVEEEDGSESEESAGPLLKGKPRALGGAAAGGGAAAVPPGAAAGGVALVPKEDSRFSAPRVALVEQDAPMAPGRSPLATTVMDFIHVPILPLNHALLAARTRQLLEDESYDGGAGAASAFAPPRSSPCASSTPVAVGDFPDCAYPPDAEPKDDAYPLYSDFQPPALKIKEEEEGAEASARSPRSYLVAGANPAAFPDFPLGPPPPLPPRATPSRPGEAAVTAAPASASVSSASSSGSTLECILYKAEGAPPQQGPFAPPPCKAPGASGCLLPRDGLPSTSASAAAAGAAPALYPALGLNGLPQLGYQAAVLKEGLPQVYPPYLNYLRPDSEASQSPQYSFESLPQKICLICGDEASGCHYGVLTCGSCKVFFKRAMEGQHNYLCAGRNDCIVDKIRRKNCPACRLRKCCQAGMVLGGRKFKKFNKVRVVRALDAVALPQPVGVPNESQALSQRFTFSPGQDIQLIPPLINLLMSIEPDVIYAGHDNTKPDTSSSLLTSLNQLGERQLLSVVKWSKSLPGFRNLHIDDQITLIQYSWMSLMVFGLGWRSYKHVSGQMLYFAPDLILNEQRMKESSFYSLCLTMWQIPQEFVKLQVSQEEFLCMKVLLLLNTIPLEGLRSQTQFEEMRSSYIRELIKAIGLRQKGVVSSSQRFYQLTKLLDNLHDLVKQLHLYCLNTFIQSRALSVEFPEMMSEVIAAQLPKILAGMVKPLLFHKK
Thyrotropin-releasing hormone receptor (Homo sapiens), sequence (P34981 whole entry, looked up): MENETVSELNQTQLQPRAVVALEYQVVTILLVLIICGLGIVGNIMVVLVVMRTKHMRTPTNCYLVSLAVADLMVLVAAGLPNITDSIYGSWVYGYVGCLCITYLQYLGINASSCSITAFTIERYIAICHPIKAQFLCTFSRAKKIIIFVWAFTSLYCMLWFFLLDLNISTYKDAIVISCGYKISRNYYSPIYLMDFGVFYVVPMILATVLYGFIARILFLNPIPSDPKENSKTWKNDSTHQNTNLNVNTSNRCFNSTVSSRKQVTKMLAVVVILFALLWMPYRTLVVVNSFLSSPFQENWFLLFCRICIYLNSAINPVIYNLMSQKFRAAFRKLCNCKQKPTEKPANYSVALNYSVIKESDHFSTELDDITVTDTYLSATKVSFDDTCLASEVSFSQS
Nuclear receptor subfamily 1 group I member 2 (Rattus norvegicus), sequence (Q9R1A7 whole entry, looked up): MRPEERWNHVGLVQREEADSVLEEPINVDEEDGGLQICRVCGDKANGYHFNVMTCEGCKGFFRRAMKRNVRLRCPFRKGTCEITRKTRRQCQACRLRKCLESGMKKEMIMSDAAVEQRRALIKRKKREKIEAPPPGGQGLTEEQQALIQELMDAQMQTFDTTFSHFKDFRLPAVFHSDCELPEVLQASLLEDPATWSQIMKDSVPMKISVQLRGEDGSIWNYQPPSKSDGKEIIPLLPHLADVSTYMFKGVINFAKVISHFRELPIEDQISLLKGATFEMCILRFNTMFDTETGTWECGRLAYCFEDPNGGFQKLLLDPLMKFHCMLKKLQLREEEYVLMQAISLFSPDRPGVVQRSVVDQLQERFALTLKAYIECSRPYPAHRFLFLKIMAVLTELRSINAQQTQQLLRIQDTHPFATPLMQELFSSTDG

Structure (SMILES) | Potency [1] | Potency [2] | Potency [3] | Potency [4] | Potency [5] | Potency [6] | Potency [7] | Potency [8] | outcome [9] | Potency [10] | Potency [11] | Potency [12] | Potency [13] | Potency [14] | Potency [15] | max activation [16] | outcome [17] | Potency [18] | Potency [19] | Potency [20]
CCCCC(CC)C(=O)O (stereo not drawn) | inactive | inactive | inactive | inactive | inactive | inactive | inactive | inactive | inactive | inactive | inactive | inactive | inactive | inactive | inactive | – | – | – | – | –
CC(=O)Nc1c(I)c(NC(C)=O)c(I)c(C(=O)O)c1I | inactive | inactive | inactive | inactive | inactive | inactive | inactive | inactive | inactive | inactive | inactive | inactive | inactive | inactive | 24.3 µM (active) and inactive | – | – | – | – | –
CN1[C@@H]2CC(OC(=O)[C@H](CO)c3ccccc3)C[C@H]1[C@@H]1O[C@@H]12 (stereo partly drawn) | inactive | inactive | inactive | inactive | inactive | inactive | inactive | inactive | inactive | inactive | – | inactive | inactive | inactive | inactive | 6.06% (inactive) and -0.026% (inactive) | inactive | – | – | –
NC(=O)n1c(O)c(C(=O)c2cccs2)c2cc(Cl)ccc21 | inactive | 29.8 µM (active) | inactive | – | – | – | inactive | inactive | inactive | – | inactive | – | inactive | – | – | 4.95% (inactive) | – | inactive | inactive | 28.2 µM (active)
CN[C@H]1CC[C@@H](c2ccc(Cl)c(Cl)c2)c2ccccc21 | inactive | inactive | inactive | – | – | inactive | inactive | – | inactive | 29.8 µM (active) | 13.3 µM (active) | 29.8 µM (active) | – | 29.8 µM (active) | – | 8.99% (inactive) | – | – | – | –
NC(=O)c1cccnc1 | inactive | inactive | inactive | inactive | inactive | inactive | inactive | inactive | inactive | inactive | inactive | inactive | inactive | inactive | inactive | -0.433% (inactive) | inactive | – | – | inactive
O=C(O)CC(O)C(=O)O (stereo not drawn) | inactive | inactive | – | – | inactive | inactive | inactive | inactive | inactive | inactive | inactive | inactive | inactive | inactive | inactive | -2.6% (inactive) | inactive | inactive | inactive | –
O=C1O[C@H]([C@@H](O)CO)C(O)=C1O | inactive | inactive | inactive | inactive | inactive | inactive | inactive | inactive | inactive | inactive | inactive | inactive | inactive | inactive | inactive | -0.298% (inactive) and -0.0182% (inactive) | inactive | – | – | inactive
O=c1[nH]cnc2c1ncn2[C@H]1CC[C@@H](CO)O1 | inactive | inactive | inactive | inactive | inactive | inactive | inactive | inactive | inactive | inactive | inactive | inactive | inactive | inactive | inactive | 0.0547% (inactive) | inactive | – | – | inactive
C=C(C)C(=O)OCC(C)O (stereo not drawn) | inactive | inactive | inactive | inactive | inactive | inactive | inactive | inactive | inactive | inactive | inactive | inactive | inactive | inactive | inactive | – | – | – | – | –
O=C(Nc1ncc([N+](=O)[O-])s1)c1cccs1 | inactive | 26.6 µM (active) | inactive | – | inactive | inactive | 10.7 µM (active) | 15.1 µM (active) | inactive | 23.7 µM (active) | inactive | 26.6 µM (active) | inactive | 29.8 µM (active) | 531 nM (active) | – | – | inactive | – | inactive
CN1CCc2cccc3c2[C@H]1Cc1ccc(O)c(O)c1-3 | inactive | 49.1 µM (active) and 22.8 µM (active) and 26.6 µM (active) | inactive | – | inactive | – | inactive | inactive | inactive | 43.7 µM (active) and 18.1 µM (active) and 29.8 µM (active) | inactive | 55 µM (active) and 22.8 µM (active) and 23.7 µM (active) | inactive | 61.8 µM (active) and 25.6 µM (active) | inactive | 9.82% (inactive) | inactive | inactive | – | 6.31 µM (active)
